Screening results (PubChem BioAssay)
An excerpt weighted towards active compounds, which were near 1.6% of everything screened.
KCNQ2 pot: potentiators of rat KCNQ2 potassium channel; CHO-K1 KCNQ2, FluxOR thallium flux fluorescence; active compounds read high; actives 0.54% (n = 310,000); Potassium voltage-gated channel subfamily KQT member 2 (Rattus norvegicus), O88943; B-score at 10 µM;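 active = fluorescence ratio B-score at least 3 SD of library B-scores, with initial fluorescence B-score within 3 of them, cut at about 5.3 in these data; same plate scores as AID 2156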;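 note: B-score of peak minus minimum over baseline fluorescence ratio after K+ and Tl+ stimulus; positive B-score means potentiation of KCNQ2 with more thallium influx and brighter signal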
Target sequence (O88943 whole entry, looked up): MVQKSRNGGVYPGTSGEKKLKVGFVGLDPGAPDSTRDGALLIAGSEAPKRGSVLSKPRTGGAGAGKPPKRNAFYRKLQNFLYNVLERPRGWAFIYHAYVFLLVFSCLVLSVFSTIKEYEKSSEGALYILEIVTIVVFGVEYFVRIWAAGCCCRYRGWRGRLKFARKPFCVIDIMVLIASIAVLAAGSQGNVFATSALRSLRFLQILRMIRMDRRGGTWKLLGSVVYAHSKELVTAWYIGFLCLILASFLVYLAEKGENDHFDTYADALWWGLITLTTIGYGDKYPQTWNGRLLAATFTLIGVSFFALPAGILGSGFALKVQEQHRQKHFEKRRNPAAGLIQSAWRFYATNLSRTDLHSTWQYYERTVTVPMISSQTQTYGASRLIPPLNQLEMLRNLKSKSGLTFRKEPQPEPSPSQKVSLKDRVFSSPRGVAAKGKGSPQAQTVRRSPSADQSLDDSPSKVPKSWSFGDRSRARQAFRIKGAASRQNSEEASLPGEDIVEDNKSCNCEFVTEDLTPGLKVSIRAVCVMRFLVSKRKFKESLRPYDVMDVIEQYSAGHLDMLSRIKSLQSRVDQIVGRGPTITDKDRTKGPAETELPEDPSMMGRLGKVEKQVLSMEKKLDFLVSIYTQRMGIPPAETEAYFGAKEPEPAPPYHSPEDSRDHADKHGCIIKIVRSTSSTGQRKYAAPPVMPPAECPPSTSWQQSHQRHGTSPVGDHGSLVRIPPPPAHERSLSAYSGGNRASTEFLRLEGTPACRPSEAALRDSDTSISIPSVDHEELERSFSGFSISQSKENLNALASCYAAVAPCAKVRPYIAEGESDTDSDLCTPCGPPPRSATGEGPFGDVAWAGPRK
KCNQ2 block: rat KCNQ2 potassium channel inhibitors, primary screen, cell-based, CHO-K1, FluxOR thallium flux, B-score; Potassium voltage-gated channel subfamily KQT member 2 (Rattus norvegicus), O88943; 20 min; active compounds read low; B-score at 10 µM; actives 1.1% (n = 310,000); AID 2156, 2009;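 active = fluorescence ratio B-score at most minus 3 library SDs, with starting brightness B-score within 2 library SDs, cut at about -5.5 in these data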
Starred values were filed as active, the others as inactive; i = inactive; . = no result shown.

SMILES | KCNQ2 pot | KCNQ2 block
O=c1c2ccccc2nc2n1C(CBr)CN2 (stereo not given) | . | i
COc1ccc(OCC(=O)Nc2ccc3nc(C)sc3c2)cc1 | -9.6 | -9.6*
COc1ccc(CNC(=O)C(C)OC(=O)CN2C(=O)COc3ccccc32)cc1 (stereo not given) | . | i
Cc1cc(F)ccc1NC(=O)CCCN(C)S(=O)(=O)c1ccc(F)cc1 | 1.6 | i
CCOC(=O)c1ccccc1NS(=O)(=O)c1ccc(C)cc1 | . | i
O=C(CN(Cc1ccco1)C(=O)c1cccc(Cl)c1)Nc1c(Cl)cc(Cl)cc1Cl | -5.7 | -5.7*
CCOC(=O)c1cc(C)n(S(=O)(=O)c2ccc(C)cc2)c1C | -6.6 | -6.6*
COC(=O)c1ccccc1Oc1cc(C(F)(F)F)nc(-c2ccccn2)n1 | 0.97 | i
COc1cc(C(CC(=O)Nc2ccccn2)N2Cc3ccccc3C2=O)cc(OC)c1OC (stereo not given) | . | i
Cc1ccc(C(=O)NCCCNC(=O)COc2ccc(Cl)cc2)cn1 | 1.3 | i
CN(c1ccccc1)S(=O)(=O)c1cc(Cl)ccc1Cl | . | i
Cc1ccc(NS(=O)(=O)c2cc(Br)cnc2N)c(Cl)c1 | 0.02 | i
CCOC(=O)c1c(C(=O)OCC)c(C)n(CCc2ccccc2)c1C | -5.8 | -5.8*
Oc1ccc(Cl)cc1Nc1nc(NCC2CCCO2)c2ccccc2n1 (stereo not given) | 1.6 | i
O=C(O)CCC(=O)N1N=C(c2ccccc2)CC1c1ccc2c(c1)OCO2 (stereo not given) | . | i
Cc1ccc(Cl)cc1N1CCN(C(=S)NCc2ccco2)CC1 | . | i
O=C(CN1C(=O)NC2(CCCC2)C1=O)OCc1ccc(Cl)cc1Cl | 0.72 | i
COC(=O)c1ccc(C(=O)OC)c(N)c1 | -5.7 | -5.7*
CCCN1C(=O)/C(=C/c2ccc(C)s2)SC1=Nc1ccc(OC)cc1 | -6.2 | -6.2*
CC(C)(C)C(=O)CSc1nnc(Nc2ccccc2)s1 | . | i
CCN(CC)c1ccc(/C=N/N2CCN(Cc3ccc(C)cc3)CC2)c(O)c1 | -6.2 | -6.2*
COc1ccc(NC(=O)c2cc(C)nc3ccccc23)c(OC)c1 | . | i
CCCCC(=O)Nc1ccc(NCc2ccc(C)s2)cc1 | 30* | i
O=c1cc(CN2CCN(C/C=C/c3ccccc3)CC2)c2cc(O)c(-c3ccccc3)cc2o1 | 0.92 | i
CCCN1C(=O)/C(=C/c2ccc(C)o2)SC1=Nc1ccc(OC)cc1 | . | i
SMILES | KCNQ2 pot | KCNQ2 block
COc1cccc(NC(=O)c2sc3nc(N4CCOCC4)c4c(c3c2N)CCCC4)c1 | 0.07 | i
CCCNS(=O)(=O)c1ccc(OCC(=O)NCC2CCCO2)cc1 (stereo not given) | 0.37 | i
Cc1ccc(-c2nn(CCC(N)=O)c(=O)c3ccccc23)cc1 | 0.13 | i
C[C@]1(C(=O)NCc2cc(F)cc(C(F)(F)F)c2)C=C[C@@H](Cc2ccccc2)N1C(=O)c1ccccc1 | -7.2 | -7.2*
Cc1noc(C)c1COc1cccc(C(=O)NCCc2c[nH]c3ccccc23)c1 | 0.11 | i
Cc1cc2c(cc1S(=O)(=O)N(C)c1ccccc1)n(C)c(=O)n2C | 0.79 | i
CC(C)(C)OC(=O)N1CCC[C@H]1C(=O)Nc1ccc(S(=O)(=O)C(F)F)cc1 | 0.62 | i
O=C(Cn1nnc(-c2ccccc2)n1)N1CCCCC1 | 1.5 | i
COc1ccc([C@H]2[C@H](C(=O)C(C)(C)C)N3N=Cc4ccccc4C3[C@]23N=C(c2ccccc2)OC3=O)cc1 (stereo not given in full) | -9.5 | -9.5*
Cc1ccc(CCNC(=O)CN(C)S(=O)(=O)c2ccc3c(c2)n(C)c(=O)c(=O)n3C)cc1 | 2.2 | i
COc1ccc(/C=N/n2c(-c3ccccc3)n[nH]c2=S)cc1 | . | i
Cc1nn(C)c(Oc2cccc(Cl)c2)c1C#N | . | i
CSc1ncc(C(=O)Nc2ccccc2F)c(-c2ccccc2)n1 | . | i
C=CCn1c(=S)[nH]c2cc(C(=O)Nc3ccc(OC)c(OC)c3)ccc2c1=O | . | i
COCCCn1c(=O)/c(=C\c2ccc(OC(F)F)c(OC)c2)s/c1=C(/C#N)C(=O)NCCOC | . | i
Cc1ccc(S(=O)(=O)N2c3ccccc3OCC2c2ccccc2)cc1 (stereo not given) | . | i
Cc1cccc(NC(=O)/C(C#N)=C\c2cccnc2)c1 | -6.5 | -6.5*
O=C1CC(=C(c2ccccc2)c2ccccc2)C(=O)N1CCCN1CCN(c2cccc(Cl)c2)CC1 | . | i
Oc1oc(-c2cccc3ccccc23)nc1/C=N/c1nccs1 | 9.4* | i
CC(C)(C)NC(=O)CSc1nnc(-c2ccccn2)n1Cc1ccccc1 | 8.1* | i
COc1cc(NC2=Nc3cccc4cccc2c34)cc(OC)c1OC | -6 | -6*
